Inconclusive results are not listed. Activity calls are given as the source filed them. How the source made its calls, unless noted: active means hit-call score of the fitted dose curve at least 0.9, where 1 is the maximum; inactive means score below 0.9.
Assays:
[1] = molecular target: Paired box protein Pax-6 (Homo sapiens) (UniProt P26367); assay: ATG_Pax6_CIS: Attagene CIS-FACTORIAL HepG2 Assay for human Paired Box 6 (PAX6) (AID 2282956); conditions: HepG2 CIS-FACTORIAL PAX6 reporter transcription, RNA readout; actives raise or lower the signal
Summary of the method: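 DMSO-referenced bidirectional fits of reporter mRNA fluorescence; HepG2 with transient cis-promoter MRTUs, 24 h post-dose, RT-PCR plus capillary electrophoresis detection.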

[2] = ATG_PPRE_CIS: Attagene CIS-FACTORIAL HepG2 Assay for human Peroxisome Proliferator-activated Response Element (PPRE) (AID 2282958); conditions: HepG2 PPRE cis-element reporter, Attagene transcription factor profiling; actives raise or lower the signal
Summary of the method: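 Measured endpoint: PPRE-controlled reporter mRNA, detected by RT-PCR and capillary electrophoresis fluorescence, from transiently transfected HepG2 cells 24 h after dosing. Curves fitted in both directions using DMSO baseline.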

[3] = ATG_RORE_CIS: Attagene CIS-FACTORIAL HepG2 Assay for human RAR-related Orphan Receptor Element (RORE) (AID 2282959); conditions: HepG2 Attagene cis-factorial RORE reporter, mRNA; actives raise or lower the signal
Summary of the method: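 Transiently transfected HepG2 reporter cells were treated 24 h. Reporter transcripts were detected by RT-PCR and capillary electrophoresis, with bidirectional fitting against DMSO.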

[4] = molecular target: Transcription factor Sp1 (Homo sapiens) (UniProt P08047); assay: ATG_Sp1_CIS: Attagene CIS-FACTORIAL HepG2 Assay for human Specificity Protein 1 (Sp1) (AID 2282961); conditions: HepG2 Sp1 cis-reporter transcription, actives raise or lower the signal
Summary of the method: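 Endpoint reflects endogenous Sp1 transcriptional activity, not an exogenous fusion protein: HepG2 cells with transfected cis-regulated reporters, 24 h dosing, RT-PCR/capillary electrophoresis mRNA read-out, DMSO-normalised bidirectional fit.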

[5] = ATG_SREBP_CIS: Attagene CIS-FACTORIAL HepG2 Assay for human Sterol Regulatory Element Binding (SREBP) (AID 2282962); conditions: HepG2 Attagene cis-factorial SREBP reporter, mRNA; actives raise or lower the signal
Summary of the method: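 In this cis-format assay, HepG2 liver cells express reporters controlled by promoter elements responsive to native transcription factors. Exposure lasts 24 h; reporter mRNA fluorescence from capillary electrophoresis gives the signal, fitted bidirectionally against DMSO.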

[6] = molecular target: Signal transducer and activator of transcription 3 (Homo sapiens) (UniProt P40763); assay: ATG_STAT3_CIS: Attagene CIS-FACTORIAL HepG2 Assay for human Signal Transducer and Activator of Transcription 3 (STAT3) (AID 2282963); conditions: HepG2, Attagene cis-factorial STAT3 reporter transcription; actives raise or lower the signal
Summary of the method: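 Fluorescence intensity of 6-FAM-labelled reporter fragments, separated by capillary electrophoresis after RT-PCR, gave the signal. Cells were HepG2 transfected with cis-element reporter units and treated 24 h; fitting was bidirectional relative to DMSO.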

[7] = ATG_TA_CIS: Attagene CIS-FACTORIAL HepG2 Assay for human TA Basal Promoter (AID 2282964); conditions: HepG2 Attagene CIS-factorial TA basal promoter reporter; actives raise or lower the signal
Summary of the method: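 Fluorescence from labelled RT-PCR reporter fragments, separated by capillary electrophoresis, gives the signal. Cells: HepG2 transiently carrying multiple reporter units, 24 h chemical dosing. Gain or loss relative to DMSO.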

[8] = ATG_TCF_b_cat_CIS: Attagene CIS-FACTORIAL HepG2 Assay for human T-Cell-Factor with beta-catenin (TCF/b-cat) (AID 2282965); conditions: HepG2 TCF/beta-catenin cis-reporter transcription, actives raise or lower the signal
Summary of the method: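 HepG2, transient MRTU transfection, cis-element-driven reporters (endogenous TFs). 24 h compound exposure. Readout: reporter mRNA by RT-PCR + 6-FAM primer extension, HpaI digest, capillary electrophoresis. Gain/loss fit vs DMSO baseline.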

[9] = ATG_TAL_CIS: Attagene CIS-FACTORIAL HepG2 Assay for human TAL Basal Promoter (AID 2282966); conditions: HepG2 Attagene cis-factorial TAL promoter reporter; actives raise or lower the signal;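 further: background control endpoint measuring basal TAL promoter reporter mRNA not a specific factor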
Summary of the method: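 Transiently transfected HepG2 (cis-regulated reporter units), 24 h treatment, mRNA read by fluorescent CE after RT-PCR; bidirectional fit, DMSO baseline.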

[10] = ATG_TGFb_CIS: Attagene CIS-FACTORIAL HepG2 Assay for human Transforming Growth Factor (TGF) (AID 2282967); conditions: HepG2 Attagene CIS TGFb reporter, mRNA transcription; actives raise or lower the signal
Summary of the method: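 Bidirectional fitting relative to DMSO gave the endpoint. Underlying data: reporter mRNA from HepG2 cells carrying transiently transfected cis-regulated reporter constructs, harvested 24 h after dosing and analyzed by RT-PCR and capillary electrophoresis.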

[11] = ATG_VDRE_CIS: Attagene CIS-FACTORIAL HepG2 Assay for human Vitamin D Receptor Element (VDRE) (AID 2282968); conditions: HepG2 VDRE cis-reporter transcription, actives raise or lower the signal
Summary of the method: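 Compounds were applied for 24 h to HepG2 cells transfected with promoter-regulated reporter units. Total RNA was reverse-transcribed, and reporter amplicons were fluorescently labelled and sized by capillary electrophoresis.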

[12] = molecular target: Estrogen receptor (Homo sapiens) (UniProt P03372); assay: ATG_ERa_TRANS: Attagene TRANS-FACTORIAL HepG2 Assay for human Estrogen Receptor alpha (ERa) (AID 2282970; active means hit-call score of the fitted dose curve at least 0.9, where 1 is the maximum); conditions: HepG2 Attagene TRANS ERa GAL4 reporter, mRNA
Summary of the method: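 One of 30 multiplexed endpoints from a HepG2 TRANS system, this one reports ERa-Gal4-driven reporter mRNA. Transcripts were quantified 24 hours post-dosing by fluorescent RT-PCR and capillary electrophoresis, with activity scored as induction over DMSO.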

[13] = molecular target: X-box-binding protein 1 (Homo sapiens) (UniProt P17861); assay: ATG_Xbp1_CIS: Attagene CIS-FACTORIAL HepG2 Assay for human X-box Binding Protein 1 (XBP1) (AID 2282972); conditions: HepG2 XBP1 cis-element reporter, Attagene multiplex; actives raise or lower the signal
Summary of the method: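 Changes in reporter transcript abundance, read by RT-PCR and capillary electrophoresis, reflect endogenous transcription factor activity. Transfected HepG2 cells received compound for 24 hours; DMSO defined baseline for bidirectional analysis.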

[14] = ATG_M_19_TRANS: Attagene TRANS-FACTORIAL HepG2 Assay for M19 Transcription Factor (Internal Marker) (AID 2282974; active means hit-call score of the fitted dose curve at least 0.9, where 1 is the maximum); conditions: HepG2 Attagene TRANS-FACTORIAL M19 internal marker reporter
Summary of the method: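 Using RT-PCR and capillary electrophoresis, reporter mRNA from transiently transfected human HepG2 cells was quantified following 24 h exposure; activity was fitted in the positive direction against DMSO.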

[15] = ATG_Sox_CIS: Attagene CIS-FACTORIAL HepG2 Assay for human SRY-box transcription factor (SOX) (AID 2282960); conditions: HepG2 Attagene cis-factorial SOX reporter, mRNA; actives raise or lower the signal
Summary of the method: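 Gain- or loss-of-signal endpoint, fitted bidirectionally with DMSO as negative control. Based on reporter mRNA from transfected HepG2 cells harvested 24 h post-treatment and quantified via RT-PCR and capillary electrophoresis.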

[16] = molecular target: Steroid hormone receptor ERR1 (Homo sapiens) (UniProt P11474); assay: ATG_ERRa_TRANS: Attagene TRANS-FACTORIAL HepG2 Assay for human Estrogen-Related Receptor alpha (ERRa) (AID 2282971; active means hit-call score of the fitted dose curve at least 0.9, where 1 is the maximum); conditions: HepG2 Attagene TRANS reporter, ERRa transactivation
Summary of the method: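 HepG2 cells transiently transfected with multiplexed GAL4-UAS reporter units reading chimeric ERRa-Gal4 activity; 24 h compound exposure. Reporter mRNA measured by RT-PCR, 6-FAM labelling, HpaI digest and capillary electrophoresis; gain of signal fitted versus DMSO baseline.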

[17] = ATG_GAL4_TRANS: Attagene TRANS-FACTORIAL HepG2 Assay for GAL4 (Internal Marker) (AID 2282976; active means hit-call score of the fitted dose curve at least 0.9, where 1 is the maximum); conditions: HepG2 Attagene TRANS GAL4 internal marker reporter
Summary of the method: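 HepG2 cells transiently transfected with multiplexed GAL4-UAS reporter constructs were dosed for 24 h. Reporter mRNA was measured by RT-PCR, 6-FAM primer extension, HpaI digestion and capillary electrophoresis, and gain of signal was fitted relative to DMSO.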

[18] = molecular target: Nuclear receptor subfamily 1 group I member 3 (Homo sapiens) (UniProt Q14994); assay: ATG_CAR_TRANS: Attagene TRANS-FACTORIAL HepG2 Assay for human Constitutive Androstane Receptor (CAR) (AID 2282969; active means hit-call score of the fitted dose curve at least 0.9, where 1 is the maximum;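 further: activators raise reporter mRNA above DMSO so AC50 marks induction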); conditions: HepG2 Attagene TRANS-FACTORIAL CAR reporter
Summary of the method: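 Transiently transfected HepG2, multiplex TRANS reporters (CAR-Gal4 chimera driving GAL4-UAS reporter). 24 h dosing. Readout: reporter transcript by RT-PCR + capillary electrophoresis, fluorescence intensity; positive direction vs DMSO.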

[19] = molecular target: Estrogen-related receptor gamma (Homo sapiens) (UniProt P62508); assay: ATG_ERRg_TRANS: Attagene TRANS-FACTORIAL HepG2 Assay for human Estrogen-Related Receptor gamma (ERRg) (AID 2282977; active means hit-call score of the fitted dose curve at least 0.9, where 1 is the maximum;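 further: hits increase reporter signal over DMSO so potencies reflect activators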); conditions: HepG2 Attagene TRANS reporter, ERRg transactivation
Summary of the method: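 Exogenous NR-Gal4 chimera activity measured as reporter transcript induction after 24 h in transiently transfected HepG2 cells. RNA reverse-transcribed, PCR-amplified, 6-FAM-labelled and resolved by capillary electrophoresis; increase over DMSO baseline.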

Measured: AC50

Signal transducer and activator of transcription 3 (Homo sapiens), sequence (P40763 whole entry, looked up, the tested form may be a part): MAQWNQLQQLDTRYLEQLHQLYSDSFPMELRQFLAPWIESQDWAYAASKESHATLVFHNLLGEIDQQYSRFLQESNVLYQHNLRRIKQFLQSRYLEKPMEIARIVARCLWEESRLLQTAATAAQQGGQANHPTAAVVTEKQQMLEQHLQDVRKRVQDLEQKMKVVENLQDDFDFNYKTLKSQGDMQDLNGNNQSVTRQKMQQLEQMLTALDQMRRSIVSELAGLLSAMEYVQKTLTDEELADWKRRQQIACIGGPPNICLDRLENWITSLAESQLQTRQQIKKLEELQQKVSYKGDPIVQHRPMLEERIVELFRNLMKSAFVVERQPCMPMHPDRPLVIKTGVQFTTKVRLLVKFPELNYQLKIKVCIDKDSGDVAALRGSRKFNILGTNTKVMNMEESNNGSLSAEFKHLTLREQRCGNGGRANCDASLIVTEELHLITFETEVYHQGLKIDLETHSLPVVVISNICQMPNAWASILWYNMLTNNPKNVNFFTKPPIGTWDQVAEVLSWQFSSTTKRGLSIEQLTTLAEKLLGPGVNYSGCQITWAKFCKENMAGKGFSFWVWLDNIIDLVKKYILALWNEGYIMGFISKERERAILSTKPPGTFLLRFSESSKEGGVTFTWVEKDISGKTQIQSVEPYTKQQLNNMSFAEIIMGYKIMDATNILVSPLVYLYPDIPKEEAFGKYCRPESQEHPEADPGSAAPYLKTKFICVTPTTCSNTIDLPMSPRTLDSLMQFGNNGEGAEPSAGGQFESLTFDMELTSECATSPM
Paired box protein Pax-6 (Homo sapiens), sequence (P26367 whole entry, looked up): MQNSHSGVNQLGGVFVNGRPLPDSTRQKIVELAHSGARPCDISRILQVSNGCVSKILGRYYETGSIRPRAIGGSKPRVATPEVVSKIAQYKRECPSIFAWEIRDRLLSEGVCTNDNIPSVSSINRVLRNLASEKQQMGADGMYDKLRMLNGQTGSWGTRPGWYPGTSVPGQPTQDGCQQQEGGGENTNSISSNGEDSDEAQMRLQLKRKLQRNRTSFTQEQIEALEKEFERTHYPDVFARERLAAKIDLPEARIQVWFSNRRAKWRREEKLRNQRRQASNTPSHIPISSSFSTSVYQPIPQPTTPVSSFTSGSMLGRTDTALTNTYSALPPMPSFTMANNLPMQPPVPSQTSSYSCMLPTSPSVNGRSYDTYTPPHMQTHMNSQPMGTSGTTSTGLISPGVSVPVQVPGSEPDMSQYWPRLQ
Estrogen receptor (Homo sapiens), sequence (P03372 whole entry, looked up, the tested form may be a part): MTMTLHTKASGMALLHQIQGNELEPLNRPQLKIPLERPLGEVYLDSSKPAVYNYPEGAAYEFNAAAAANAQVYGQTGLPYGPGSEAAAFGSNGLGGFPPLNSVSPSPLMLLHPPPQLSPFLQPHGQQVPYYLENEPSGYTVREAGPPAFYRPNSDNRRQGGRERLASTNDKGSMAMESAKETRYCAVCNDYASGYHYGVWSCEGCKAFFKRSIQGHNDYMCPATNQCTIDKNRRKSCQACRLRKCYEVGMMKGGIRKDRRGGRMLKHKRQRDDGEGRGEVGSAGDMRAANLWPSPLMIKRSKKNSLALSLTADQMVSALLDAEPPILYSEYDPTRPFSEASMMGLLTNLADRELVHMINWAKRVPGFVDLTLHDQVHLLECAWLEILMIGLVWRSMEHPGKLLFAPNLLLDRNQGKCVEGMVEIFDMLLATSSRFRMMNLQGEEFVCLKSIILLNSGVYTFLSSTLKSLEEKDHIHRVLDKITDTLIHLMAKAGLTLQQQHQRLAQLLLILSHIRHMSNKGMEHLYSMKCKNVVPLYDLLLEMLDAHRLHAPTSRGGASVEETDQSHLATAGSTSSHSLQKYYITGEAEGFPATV
Transcription factor Sp1 (Homo sapiens), sequence (P08047 whole entry, looked up, the tested form may be a part): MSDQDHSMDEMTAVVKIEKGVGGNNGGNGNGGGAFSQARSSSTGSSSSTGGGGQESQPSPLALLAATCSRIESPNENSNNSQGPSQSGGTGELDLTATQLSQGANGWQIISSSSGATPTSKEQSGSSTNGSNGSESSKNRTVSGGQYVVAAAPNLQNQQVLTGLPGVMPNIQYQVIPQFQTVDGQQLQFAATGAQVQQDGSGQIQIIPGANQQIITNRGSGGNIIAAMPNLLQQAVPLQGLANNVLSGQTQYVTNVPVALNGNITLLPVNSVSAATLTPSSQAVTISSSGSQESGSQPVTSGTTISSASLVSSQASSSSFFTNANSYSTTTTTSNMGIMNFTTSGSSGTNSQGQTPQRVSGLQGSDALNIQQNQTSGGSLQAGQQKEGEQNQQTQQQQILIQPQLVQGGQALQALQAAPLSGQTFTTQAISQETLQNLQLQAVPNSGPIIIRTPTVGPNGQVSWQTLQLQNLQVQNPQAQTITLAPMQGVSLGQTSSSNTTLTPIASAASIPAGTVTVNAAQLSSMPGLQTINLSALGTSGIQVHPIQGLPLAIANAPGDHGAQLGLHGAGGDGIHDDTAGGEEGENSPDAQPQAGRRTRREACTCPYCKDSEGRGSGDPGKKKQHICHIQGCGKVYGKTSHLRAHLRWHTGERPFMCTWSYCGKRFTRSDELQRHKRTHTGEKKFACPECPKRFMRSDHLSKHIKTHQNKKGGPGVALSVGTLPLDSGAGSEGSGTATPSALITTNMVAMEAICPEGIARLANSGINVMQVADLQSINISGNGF
Steroid hormone receptor ERR1 (Homo sapiens), sequence (P11474 whole entry, looked up, the tested form may be a part): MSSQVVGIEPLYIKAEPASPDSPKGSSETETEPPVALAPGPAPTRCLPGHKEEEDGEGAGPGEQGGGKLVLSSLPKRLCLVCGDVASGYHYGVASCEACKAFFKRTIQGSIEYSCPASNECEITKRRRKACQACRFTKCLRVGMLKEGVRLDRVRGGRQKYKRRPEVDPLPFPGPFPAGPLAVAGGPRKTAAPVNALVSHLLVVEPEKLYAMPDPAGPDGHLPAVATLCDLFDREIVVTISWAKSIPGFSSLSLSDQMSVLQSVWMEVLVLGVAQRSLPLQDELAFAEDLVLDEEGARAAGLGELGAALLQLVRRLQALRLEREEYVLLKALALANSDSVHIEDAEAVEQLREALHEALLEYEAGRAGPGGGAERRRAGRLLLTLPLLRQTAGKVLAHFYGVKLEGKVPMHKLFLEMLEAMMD
Estrogen-related receptor gamma (Homo sapiens), sequence (P62508 whole entry, looked up, the tested form may be a part): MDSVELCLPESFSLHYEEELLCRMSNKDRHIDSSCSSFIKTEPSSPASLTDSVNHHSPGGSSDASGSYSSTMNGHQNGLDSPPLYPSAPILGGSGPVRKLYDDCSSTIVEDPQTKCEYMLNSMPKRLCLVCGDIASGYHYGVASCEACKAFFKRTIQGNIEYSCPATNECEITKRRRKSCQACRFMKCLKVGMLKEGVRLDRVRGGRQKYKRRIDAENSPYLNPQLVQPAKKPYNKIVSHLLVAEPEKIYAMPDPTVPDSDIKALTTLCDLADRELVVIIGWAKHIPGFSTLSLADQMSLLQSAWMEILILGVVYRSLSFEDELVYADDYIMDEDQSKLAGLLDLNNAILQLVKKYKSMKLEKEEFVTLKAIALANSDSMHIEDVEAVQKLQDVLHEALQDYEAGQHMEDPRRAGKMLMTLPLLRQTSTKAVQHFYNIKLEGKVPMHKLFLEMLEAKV
Nuclear receptor subfamily 1 group I member 3 (Homo sapiens), sequence (Q14994 whole entry, looked up, the tested form may be a part): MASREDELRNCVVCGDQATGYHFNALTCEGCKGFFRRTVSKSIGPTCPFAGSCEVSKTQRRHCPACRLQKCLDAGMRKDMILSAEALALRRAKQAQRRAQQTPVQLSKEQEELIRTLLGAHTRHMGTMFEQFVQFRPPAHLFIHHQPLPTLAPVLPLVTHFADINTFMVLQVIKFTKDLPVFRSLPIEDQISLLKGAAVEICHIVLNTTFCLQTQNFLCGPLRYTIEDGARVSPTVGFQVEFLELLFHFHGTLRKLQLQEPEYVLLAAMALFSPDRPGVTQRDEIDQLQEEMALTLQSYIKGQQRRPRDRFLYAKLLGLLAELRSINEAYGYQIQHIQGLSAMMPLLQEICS
X-box-binding protein 1 (Homo sapiens), sequence (P17861 whole entry, looked up): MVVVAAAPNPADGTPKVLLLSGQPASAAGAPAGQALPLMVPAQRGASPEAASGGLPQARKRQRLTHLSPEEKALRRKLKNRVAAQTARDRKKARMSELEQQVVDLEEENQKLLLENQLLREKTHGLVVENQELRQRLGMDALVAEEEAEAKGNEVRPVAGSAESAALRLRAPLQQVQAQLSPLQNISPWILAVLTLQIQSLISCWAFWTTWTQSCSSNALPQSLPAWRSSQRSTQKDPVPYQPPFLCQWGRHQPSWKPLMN

O=S(=O)(O)c1ccccc1C=Cc1ccc(-c2ccc(C=Cc3ccccc3S(=O)(=O)O)cc2)cc1
active: [9] 32.4 µM | [10] 57.8 µM
not listed: [15] | [16] | [17] | [18] | [19]
inactive: all other assays above

CCOCC(=O)O
not listed: [12] | [17] | [18] | [19]
inactive: all other assays above

CCOC(=O)c1ccccc1C(=C1C=C(Br)C(=O)C(Br)=C1)c1cc(Br)c(O)c(Br)c1
inactive: [15] | [5] | [6] | [7] | [9] | [10] | [12]
active: [1] 39.3 µM | [2] 19.8 µM | [4] 20.7 µM | [11] 25.9 µM | [13] 34.4 µM

O=C(C=Cc1ccccc1)OCc1ccccc1
not listed: [11] | [14] | [16] | [17] | [18] | [19]
inactive: all other assays above

CC(C)(C)C1CCCCC1=O (stereo not given)
not listed: [2] | [3] | [6] | [11] | [14] | [16] | [18] | [19]
inactive: all other assays above

CCC(C)OC(=O)c1ccc(O)cc1 (stereo not given)
active: [2] 100 µM | [11] 62.7 µM | [12] 0.75 µM
not listed: [3] | [14] | [17]
inactive: all other assays above

CC=CC(F)(F)C(F)(F)C(F)(F)F
not listed: [12] | [14] | [16] | [17] | [18]
inactive: all other assays above

CCCOC(=O)CCCCC(=O)OCCC
not listed: [12] | [18]
inactive: all other assays above

O=c1c2ccccc2nnn1CCl
not listed: [10] | [14] | [16] | [19]
inactive: all other assays above

CCC(Cc1ccccc1)(C(=O)c1ccc(N2CCOCC2)cc1)N(C)C (stereo not given)
active: [1] 42 µM | [3] 21.4 µM | [7] 30.2 µM | [8] 49.8 µM | [9] 23.5 µM | [11] 6.85 µM | [12] 1.03 µM
not listed: [17] | [18] | [19]
inactive: all other assays above

COC(=O)c1sccc1S(N)(=O)=O
not listed: [10] | [12] | [16] | [17] | [18]
inactive: all other assays above

O=C(/C=C/C=C/c1ccc2c(c1)OCO2)N1CCCCC1
active: [7] 66.9 µM | [9] 100 µM | [11] 2.53 µM
not listed: [18] | [19]
inactive: all other assays above

O=C(c1ccccc1)C1CCC1
not listed: [14] | [16] | [19]
inactive: all other assays above

Cc1cnc(NC(=O)C2=C(O)c3ccccc3S(=O)(=O)N2C)s1
not listed: [11] | [15] | [16] | [17] | [18] | [19]
inactive: all other assays above

CCCCCCCCCCCCCCCC(=O)OCC
not listed: [4] | [11] | [16] | [18] | [19]
inactive: all other assays above

C=C(C)c1cccc(C(C)(C)N=C=O)c1
active: [11] 0.377 µM
not listed: [2] | [12] | [16] | [17] | [19]
inactive: all other assays above

CCCCCC/C=C\CCCCCCCC(=O)O
not listed: [4] | [7] | [12] | [14] | [16] | [17] | [18] | [19]
inactive: all other assays above

C=C[Si](OC(C)=O)(OC(C)=O)OC(C)=O
not listed: [3] | [4] | [11] | [12] | [16] | [19]
inactive: all other assays above

CCCCCCCCc1ccc(Nc2ccc(CCCCCCCC)cc2)cc1
active: [11] 19.8 µM
not listed: [3] | [4] | [17] | [18]
inactive: all other assays above

— PubChem BioAssay (EPA / NIEHS)
